This is an account of results in PubChem BioAssay AID488850 (National Center for Advancing Translational Sciences (NCATS), 2010).

Structures are written as SMILES. Inconclusive results are not listed. Values without a mark were called inactive. Activity calls are given as the source filed them. Calls follow the shape of the dose curve; as a rule, active = well fitted activation curve with a large enough effect; inconclusive = small, poorly fitted or top-dose-only effect; inactive = flat fitted curve, though single readings scatter.

The target in the test is Lysosomal acid glucosylceramidase (Homo sapiens) (UniProt P04062). The experiment in a line: qHTS Assay for Inhibitors and Activators of N370S glucocerebrosidase as a Potential Chaperone Treatment of Gaucher Disease: Purified N370S Glucocerebrosidase Confirmation for Probe SAR. Conditions: purified N370S GC, 4MU-glucoside fluorescence, 40 min; series mostly up to 57.5 µM; activity change, negative = inhibition: at the top concentration. An excerpt: NIH Chemical Genomics Center [NCGC] NIH Molecular Libraries Probe Production Centers Network [MLPCN] MLPCN Grant: MH086442-01 Assay Submitter (PI): Wei Zheng Glucocerebrosidase (GC) catalyzes the hydrolysis of beta-glucocerebroside to glucose and ceramide in lysosomes. Mutations in the glucocerebrosidase gene result in Gaucher disease, an autosomal recessive lysosomal storage disorder. Many of the mutations encountered in patients with Gaucher disease are missense alterations that may cause misfolding, decreased stability and/or mistrafficking of this lysosomal protein. […] These inhibitors include iminosugar analogs and three non-iminosugar inhibitors identified from a previous HTS of 62,000 compounds with the wild type recombinant enzyme. However, the enhancement of enzyme activity by the chaperone action of an enzyme inhibitor must be balanced against the direct inhibition of the enzyme. An enzyme activator could also function as a chaperone by binding to the enzyme and helping to correct its misfolding and mistrafficking. While activators for GC have not yet been identified, they may have better therapeutic potential than inhibitors. Therefore the discovery and development of chemical activators may provide a new strategy for the chaperone therapy. We have optimized a new assay using N370S mutant GC derived from the spleen of a Gaucher patient. […] In addition, the MLPCN compound library has expanded, which increases the chance of finding new and better probes. This assay characterizes compound activity using purified mutant enzyme instead of tissue homogenate. Compound activity differences may be due to the absence of endogenous cofactors found in tissue homogenate.
Sequence of Lysosomal acid glucosylceramidase (Homo sapiens) (P04062 whole entry N409S): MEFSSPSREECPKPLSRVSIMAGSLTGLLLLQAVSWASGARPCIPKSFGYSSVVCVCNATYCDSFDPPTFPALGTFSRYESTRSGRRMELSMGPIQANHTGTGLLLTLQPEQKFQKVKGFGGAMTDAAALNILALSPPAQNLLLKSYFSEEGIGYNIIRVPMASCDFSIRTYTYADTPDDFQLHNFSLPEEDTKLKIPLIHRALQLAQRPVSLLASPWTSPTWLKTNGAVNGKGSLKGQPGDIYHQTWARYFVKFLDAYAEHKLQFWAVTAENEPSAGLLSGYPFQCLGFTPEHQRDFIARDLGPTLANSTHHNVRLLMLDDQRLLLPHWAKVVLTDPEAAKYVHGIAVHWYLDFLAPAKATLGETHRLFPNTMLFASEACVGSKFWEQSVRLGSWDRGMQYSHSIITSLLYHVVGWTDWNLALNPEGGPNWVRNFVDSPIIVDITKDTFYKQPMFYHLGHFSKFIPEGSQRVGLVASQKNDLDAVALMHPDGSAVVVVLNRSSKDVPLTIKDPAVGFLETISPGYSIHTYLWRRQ
NCGC Assay Protocol Summary: This is a fluorogenic enzyme assay with 4-methylumbelliferyl-beta-D-glucopyranoside as the substrate and purified N370S glucocerebrosidase as the enzyme preparation. Upon the hydrolysis of this fluorogenic substrate, the resulting product, […] which can be detected by a standard fluorescence plate reader. Data were normalized to the controls for basal activity (without enzyme) and 100% activity (with enzyme). The AC50 values were determined from concentration-response data modeled with the standard Hill equation. Assay buffer: 50 mM citric acid (titrated with potassium phosphate to pH 5.0), 100 mM potassium chloride, 10 mM sodium chloride, 1 mM magnesium chloride, 0.01% Tween-20. 1536-well assay protocol: (1) Add 2 ul/well of glucocerebrosidase enzyme solution (5 nM final) (2) Add 23 nL compounds in DMSO solution. The final titration was 0.5 nM to 58 uM. (3) Add 2 ul of substrate (1 mM final) (4) Incubate at 37C for 40 min. (5) Add 2 ul stop solution (1M NaOH and 1M Glycine mixture, pH 10) (6) Detect the assay plate in a ViewLux plate reader (PerkinElmer) with Ex=365 nm and Em=440nm. Keywords: Glucocerebrosidase, beta-glucosidase, Gaucher Disease, pharmacological chaperone, chaperone therapy, high throughput screening, glucocerebrosidase inhibitor, MLSMR, MLSCN, NIH Roadmap, qHTS and NCGC
(In general: Quantitative high-throughput screening tests each substance at several concentrations.)
Consider `Cc1cc(C)n2ncc(C(=O)Nc3ccc4c(c3)OCO4)c2n1`, for which the Potency was 5.17 µM (active).
Still for that read-out and setting: then `Cc1cc(C)n2ncc(C(=O)Nc3ccc(C(F)(F)F)cc3)c2n1`, with 13 µM (active); and `Cc1cc(C)n2ncc(C(=O)Nc3ccc4c(c3)OCCO4)c2n1`, with 16.3 µM (active).
Take `CNC(=O)c1cnn2c(C)cc(C)nc12`: the “activity change, negative = inhibition” value is -2.25%.
Consider `Cc1cc(C)n2ncc(C(=O)Nc3ccc4c(c3)CCC4)c2n1`, for which the Potency is 11.6 µM (active).
On to `Cc1ccc(NC(=O)c2cnn3c(C)cc(C)nc23)c(C)c1`, for which the Potency was 23.1 µM (active).
As to `CC(=O)c1ccc(NC(=O)c2cnn3c(C)cc(C)nc23)cc1`, the “activity change, negative = inhibition” value was 19.5%.
As to `O=C(Nc1ccccc1Sc1ccccc1)c1cnn2c1NC(=C1CC1)C=C2C(F)F`, the Potency was 16.3 µM (active).
On the same count and under the same terms, then `Cc1cc(C)n2ncc(C(=O)Nc3ccccc3)c2n1`, with 9.19 µM (active); and `COc1ccc(NC(=O)c2cnn3c(C)cc(C)nc23)cc1Cl`, with 25.9 µM (active).
For `Cc1cc(C)n2ncc(C(=O)N3CCCC3)c2n1`, the “activity change, negative = inhibition” value is -9.05%.
On to `Cc1cc(C)n2ncc(C(=O)Nc3cccc(C(F)(F)F)c3)c2n1`, for which the Potency is 20.6 µM (active).
Regarding `Cc1cc(C)n2ncc(C(=O)Nc3ccncc3)c2n1`, the “activity change, negative = inhibition” value was 10.5%.
On to `Cc1cc(C)n2ncc(C(=O)Nc3ccccc3C)c2n1`, for which the Potency is 13 µM (active).
Turning to `Cc1cc(C)n2ncc(C(=O)NCc3ccccc3)c2n1`, the Potency is 13 µM (active).
On the same count and under the same terms, then `C#Cc1ccc(NC(=O)c2cnn3c(C)cc(C)nc23)cc1`, with 6.51 µM (active); and `COc1ccc(NC(=O)c2cnn3c(C)cc(C)nc23)cc1F`, with 5.8 µM (active).
Still for that read-out and setting: as for `Cc1cc(C)n2ncc(C(=O)Nc3ccc(C)c(C)c3)c2n1`, the figure is 7.3 µM (active).
The same measure, in the same setting: then `Cc1cc(C)n2ncc(C(=O)Nc3ccc(Br)cc3)c2n1`, with 16.3 µM (active).
Take `Cc1cc(C)n2ncc(C(=O)NC3CCCCC3)c2n1`: the Potency was 11.6 µM (active).
Take `Cc1cc(C)n2ncc(C(=O)Nc3cccc(C#N)c3)c2n1`: the “activity change, negative = inhibition” value is 0.235% [at 19 µM].
As to `CCc1ccc(NC(=O)c2cnn3c(C)cc(C)nc23)cc1`, the Potency is 16.3 µM (active).
The same measure, in the same setting: as for `Cc1cc(C)n2ncc(C(=O)NC3CCC(C(C)(C)C)CC3)c2n1` (stereo unspecified), the figure is 7.3 µM (active).
For `Cc1cc(C)n2ncc(C(=O)Nc3ccc(S(C)(=O)=O)cc3)c2n1`, the “activity change, negative = inhibition” value was 9.34%.
The same measure, in the same setting: then `CC(=O)Nc1ccccc1NC(=O)c1cnn2c(C)cc(C)nc12`, with 9.29%.
Consider `Cc1cc(C)n2ncc(C(=O)NCc3ccco3)c2n1`, for which the Potency is 20.6 µM (active).
Same read-out and setting: as for `Cc1ccc(NC(=O)c2cnn3c(C)cc(C)nc23)cc1`, the figure is 16.3 µM (active); as for `CC(=O)c1cccc(NC(=O)c2cnn3c(C)cc(C)nc23)c1`, 20.6 µM (active).
Still for that read-out and setting: then `O=C(Nc1cnn(Cc2ccc(F)cc2)c1)c1cnn2c(C(F)F)cc(-c3ccccc3)nc12`, with 10.3 µM (active); and `COc1ccc(NC(=O)c2cnn3c(C)cc(C)nc23)cc1`, with 14.6 µM (active).
For the molecule `Cc1cccc(NC(=O)c2cnn3c(C)cc(C)nc23)c1`, the Potency is 18.3 µM (active).
